# Measurements: PubChem BioAssay (Tox21)
# Results filed as inconclusive are left out. The source made the active and inactive calls. Calls come from the whole dose curve; as a rule, active = well fitted cell-killing curve with a large enough effect in the repeat runs; inconclusive = weak or mixed curves, or effect the other way; inactive = no such curve, though single readings can be large or run the other way.
# Test: qHTS assay to identify small molecule antagonists of the peroxisome proliferator-activated receptor gamma (PPARg) signaling pathway - cell viability counter screen (AID 743194); note: nearly all actives have a fitted effect of over 55% in size
# Details: PPARg-bla HEK293H viability, CellTiter-Glo luminescence, 17 h, co-treated with 50 nM rosiglitazone; series mostly up to 62.6 µM; activity change, negative = cytotoxicity: at the top concentration
# Source text: U.S. Tox21 Program National Center for Advancing Translational Sciences [NCATS] NIH Chemical Genomics Center [NCGC] U.S. Environmental Protection Agency [EPA] National Institutes of Environmental Health Sciences [NIEHS] National Toxicology Program [NTP] U.S. Food and Drug Administration [FDA] Tox21 Assay Overview: The peroxisome proliferator-activated receptors (PPARs) are lipid-activated transcription factors of the nuclear receptor superfamily with three distinct subtypes namely PPAR alpha, PPAR delta (also called PPAR beta) and PPAR gamma (PPARg). All these subtypes heterodimerize with Retinoid X receptor (RXR) and these heterodimers regulate transcription of various genes. PPAR-gamma receptor (glitazone receptor) is involved in the regulation of glucose and lipid metabolism. To identify the compounds that activate PPAR-gamma signaling, GeneBLAzer PPAR gamma UAS-bla HEK293H cell line (Invitrogen, Carlsbad, CA, USA) containing a beta-lactamase reporter gene under the control of an Upstream Activator Sequence (UAS) was used to screen the Tox21 compound library. The cytotoxicity of the Tox21 compound library against the PPARg-bla cell line was tested in parallel by measuring the cell viability using CellTiter-Glo assay in the same wells.
# Tox21 Assay Protocol Summary: PPARg-bla cells were dispensed at 3000 cells/5uL/well in 1536-well black wall/clear bottom plates using a Multidrop Combi (Thermo Fisher Scientific, Waltham, MA) dispenser. After the assay plates were incubated at 37 C and 5% CO2 for 5 h, 23 nL of compounds dissolved in DMSO, positive controls or DMSO only was transferred to the assay plate by a Pintool station (Kalypsys, San Diego, CA), followed by addition of 1ul Rosiglitazone (50 nM, final concentration in the wells). The assay plates were incubated at 37 C for 17 h, and then 1 uL of LiveBLAzerTM B/G FRET substrate was added using a Bioraptr Flying Reagent Dispenser (FRD) workstation (Beckman Coulter, Indianapolis, IN, USA). The assay plates were incubated at room temperature for 1 h and fluorescence intensity was measured by an Envision plate reader (PerkinElmer, Shelton, CT). For cell viability readout that measures cytotoxicity, 4 ul/well of CellTiter-Glo reagent was added into the assay plates using a Flying Reagent Dispenser. After 30 min incubation at room temperature, the luminescence intensity in the plates was measured using a ViewLux plate reader (PerkinElmer).
# % is set by controls: 0 for no effect and ±100 for the full control effect.
SMILES,outcome,"activity change, negative = cytotoxicity"
C[C@H]1C[C@H]2[C@@H]3CCC4=CC(=O)C=C[C@]4(C)[C@@]3(F)[C@@H](O)C[C@]2(C)[C@@]1(O)C(=O)CO,inactive,–
O=C(O)[C@H](O)[C@@H](O)[C@H](O)[C@H](O)CO,inactive,–
C=CCNC(N)=S,inactive,–
O=S(=O)(O)c1ccc2ccccc2c1,inactive,–
C/C=C1/CC2C=CC1C2 (stereo not given),–,5.05% (inactive)
C=C(C)C(=O)OCCOCCOCCOC(=O)C(=C)C,–,4.83% (inactive)
CCCCN(CCCC)CCCC,inactive,–
CCCCCCOCCO,–,13.7% [at 81.1 µM] (inactive)
CCCSc1ccc2nc(NC(=O)OC)[nH]c2c1,inactive,–
CC1=CCC2CC1C2(C)C (stereo not given),inactive,–
CC[C@H](C)C(=O)O[C@H]1C[C@@H](C)C=C2C=C[C@H](C)[C@H](CC[C@@H]3C[C@@H](O)CC(=O)O3)[C@H]21,inactive,–
C[C@H]1C[C@@H]2[C@H]([C@@H](O)C[C@@]3(C)[C@H]2CC[C@]3(O)C(=O)CO)[C@@]2(C)C=CC(=O)C=C12,inactive,–
O=c1[nH]c(=O)n([C@H]2CCCO2)cc1F,inactive,–
OCc1cccnc1,inactive,–
Cc1ccc2oc(=O)ccc2c1,–,-20.3% (inactive)
C[Si](O[Si](C)(C)C)O[Si](C)(C)C,–,5.5% [at 81.1 µM] (inactive)
O=[N+]([O-])c1ccc(/C=C/c2ccc([N+](=O)[O-])cc2S(=O)(=O)O)c(S(=O)(=O)O)c1,inactive,–
O=C1CCC(N2C(=O)c3ccccc3C2=O)C(=O)N1 (stereo not given),inactive,–
O=c1[nH]nnc2ccccc12,–,21% [at 81.1 µM] (inactive)
O=C(Oc1ccccc1)c1ccccc1,inactive,–

SMILES,outcome,"activity change, negative = cytotoxicity"
ON=C1CCCCC1,inactive,–
c1ccc(OCCOc2ccccc2)cc1,inactive,–
FC(F)(F)c1ccc(Cl)c(Cl)c1,–,0.942% (inactive)
COS(C)(=O)=O,inactive,–
O=C(O)c1cc(=O)c2c(OCC(O)COc3cccc4oc(C(=O)O)cc(=O)c34)cccc2o1,inactive,–
COc1cc(Cc2cnc(N)nc2N)cc(OC)c1OC,inactive,–
CC(O)COCC(C)O (stereo not given),–,1.53% (inactive)
OCC(CO)(CBr)CBr,inactive,–
c1ccc2scnc2c1,inactive,–
C#CCN(C)Cc1ccccc1,inactive,–
CCCCOC(=O)COc1ccc(Cl)cc1Cl,inactive,–
NNc1nncc2ccccc12,inactive,–
O=C(O)CCCC[C@@H]1SC[C@@H]2NC(=O)N[C@@H]21,inactive,–
CC1=C(C)S(=O)(=O)CCS1(=O)=O,inactive,–
CC(=O)Nc1ccccc1,inactive,–
O=P(OC(CCl)CCl)(OC(CCl)CCl)OC(CCl)CCl,inactive,–
CN(C)CCC(c1ccc(Cl)cc1)c1ccccn1 (stereo not given),inactive,–
CCCCCCCCCCCCOCCO,inactive,–
CC(=O)Nc1cccc(O)c1,–,0.376% (inactive)
CC(=O)c1ccccc1,inactive,–
